Assay results as given in PubChem BioAssay (EPA / NIEHS).
Results filed as inconclusive are left out. The source made the active and inactive calls. The calls were made as follows, unless noted: active = hit-call score of the fitted dose curve at least 0.9, where 1 is the maximum; inconclusive = response in the unintended direction; inactive = score below 0.9.

Key:
[1] = target: Bile acid receptor (Homo sapiens) (UniProt Q96RI1); test: ATG_IR1_CIS: Attagene CIS-FACTORIAL HepG2 Assay for human Nuclear Receptor Subfamily 1 Group H Member 4 (NR1H4), IR1 submotif (AID 2282946; active = hit-call score of the fitted dose curve at least 0.9, where 1 is the maximum; inactive = score below 0.9); details: IR1 reporter transcription, actives raise or lower the signal
Chain of Bile acid receptor (Homo sapiens) (Q96RI1 whole entry, looked up, the tested form may be a part): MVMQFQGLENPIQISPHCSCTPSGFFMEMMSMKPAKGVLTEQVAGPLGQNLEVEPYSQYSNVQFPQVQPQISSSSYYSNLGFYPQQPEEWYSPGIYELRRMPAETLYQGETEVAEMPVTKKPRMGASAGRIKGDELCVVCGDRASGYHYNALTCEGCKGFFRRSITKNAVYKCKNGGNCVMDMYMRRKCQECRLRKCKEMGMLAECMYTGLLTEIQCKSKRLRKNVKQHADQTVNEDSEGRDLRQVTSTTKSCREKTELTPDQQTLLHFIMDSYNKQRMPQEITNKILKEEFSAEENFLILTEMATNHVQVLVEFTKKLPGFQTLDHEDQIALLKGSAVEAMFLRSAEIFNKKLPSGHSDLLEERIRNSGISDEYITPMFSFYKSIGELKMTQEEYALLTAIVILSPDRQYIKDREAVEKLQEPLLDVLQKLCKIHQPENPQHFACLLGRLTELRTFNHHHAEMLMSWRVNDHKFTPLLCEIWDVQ
How it was run: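 Fluorescence of capillary-separated, HpaI-digested RT-PCR reporter products gave IR1-element mRNA induction in HepG2 cells 24 h after dosing. Endogenous transcription factors drove the cis-regulated reporters; activity was fitted bidirectionally against DMSO.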

[2] = ATG_M_19_TRANS: Attagene TRANS-FACTORIAL HepG2 Assay for M19 Transcription Factor (Internal Marker) (AID 2282974); details: HepG2 Attagene TRANS-FACTORIAL M19 internal marker reporter
How it was run: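 Fluorescence of 6-FAM-labelled reporter cDNA fragments, separated by capillary electrophoresis, served as the readout. These derived from HepG2 cells carrying transfected GAL4-UAS reporter units after 24 h dosing, with DMSO as negative control.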

[3] = target: Bile acid receptor (Homo sapiens) (UniProt Q96RI1); test: ATG_FXR_TRANS: Attagene TRANS-FACTORIAL HepG2 Assay for Farnesoid X Receptor (FXR) (AID 2282979); details: HepG2 Attagene TRANS FXR-GAL4 reporter transcription;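 also: hits raise reporter mRNA above DMSO so AC50 marks FXR activation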
How it was run: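 HepG2 cells were transiently transfected with GAL4-UAS reporters driven by chimeric NR-Gal4 proteins and dosed for 24 h. Reporter mRNA was quantified by RT-PCR, fluorescent labelling, HpaI digestion and capillary electrophoresis, with gain of signal scored versus DMSO.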

[4] = target: Oxysterols receptor LXR-alpha (Homo sapiens) (UniProt Q13133); test: ATG_LXRa_TRANS: Attagene TRANS-FACTORIAL HepG2 Assay for human Liver X Receptor alpha (LXRa) (AID 2282980); details: HepG2 Attagene TRANS reporter, LXRa transactivation
Chain of Oxysterols receptor LXR-alpha (Homo sapiens) (Q13133 whole entry, looked up, the tested form may be a part): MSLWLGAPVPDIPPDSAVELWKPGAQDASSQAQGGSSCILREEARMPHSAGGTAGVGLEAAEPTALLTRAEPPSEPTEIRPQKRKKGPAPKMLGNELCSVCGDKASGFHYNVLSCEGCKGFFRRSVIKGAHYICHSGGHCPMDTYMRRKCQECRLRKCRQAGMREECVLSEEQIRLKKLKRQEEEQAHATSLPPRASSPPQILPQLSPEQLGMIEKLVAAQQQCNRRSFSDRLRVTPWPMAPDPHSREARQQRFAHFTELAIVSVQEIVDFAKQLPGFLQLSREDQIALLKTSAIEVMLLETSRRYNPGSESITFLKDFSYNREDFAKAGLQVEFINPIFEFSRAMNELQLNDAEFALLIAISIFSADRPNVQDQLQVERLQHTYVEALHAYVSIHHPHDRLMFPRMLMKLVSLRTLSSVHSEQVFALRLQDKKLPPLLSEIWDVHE
How it was run: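 HepG2 cells transiently transfected with GAL4-UAS reporter units for chimeric NR-Gal4 proteins, exposed to chemicals for 24 h. Reporter mRNA quantified by RT-PCR and capillary electrophoresis; gain of signal fitted relative to DMSO.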

[5] = target: Oxysterols receptor LXR-beta (Homo sapiens) (UniProt P55055); test: ATG_LXRb_TRANS: Attagene TRANS-FACTORIAL HepG2 Assay for human Liver X Receptor beta (LXRb) (AID 2282981); details: HepG2 Attagene TRANS GAL4-LXRb reporter, mRNA
Chain of Oxysterols receptor LXR-beta (Homo sapiens) (P55055 whole entry, looked up, the tested form may be a part): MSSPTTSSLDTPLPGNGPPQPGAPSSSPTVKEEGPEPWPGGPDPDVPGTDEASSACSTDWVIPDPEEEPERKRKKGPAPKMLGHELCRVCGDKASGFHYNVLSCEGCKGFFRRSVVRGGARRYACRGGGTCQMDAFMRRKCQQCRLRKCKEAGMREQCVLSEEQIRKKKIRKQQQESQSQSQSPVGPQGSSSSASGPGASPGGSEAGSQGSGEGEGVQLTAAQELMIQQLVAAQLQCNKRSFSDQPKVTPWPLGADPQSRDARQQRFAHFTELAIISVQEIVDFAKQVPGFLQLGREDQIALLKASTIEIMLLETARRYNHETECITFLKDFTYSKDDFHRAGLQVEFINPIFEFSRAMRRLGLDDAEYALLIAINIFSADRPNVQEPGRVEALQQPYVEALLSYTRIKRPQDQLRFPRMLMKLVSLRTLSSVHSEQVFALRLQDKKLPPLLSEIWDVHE
How it was run: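 Readout: fluorescent reporter mRNA fragments resolved by capillary electrophoresis after RT-PCR. System: transiently transfected human HepG2, exogenous LXRb-Gal4 chimera driving GAL4-UAS reporter, 24 h dosing. Activity fitted upward against DMSO baseline.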

[6] = target: human RAR-related Orphan Receptor beta (RORb), RORB (gene 6096) (UniProt Q92753); test: ATG_RORb_TRANS: Attagene TRANS-FACTORIAL HepG2 Assay for human RAR-related Orphan Receptor beta (RORb) (AID 2283010)
Chain of human RAR-related Orphan Receptor beta (RORb), RORB (gene 6096) (Q92753 whole entry, looked up, the tested form may be a part): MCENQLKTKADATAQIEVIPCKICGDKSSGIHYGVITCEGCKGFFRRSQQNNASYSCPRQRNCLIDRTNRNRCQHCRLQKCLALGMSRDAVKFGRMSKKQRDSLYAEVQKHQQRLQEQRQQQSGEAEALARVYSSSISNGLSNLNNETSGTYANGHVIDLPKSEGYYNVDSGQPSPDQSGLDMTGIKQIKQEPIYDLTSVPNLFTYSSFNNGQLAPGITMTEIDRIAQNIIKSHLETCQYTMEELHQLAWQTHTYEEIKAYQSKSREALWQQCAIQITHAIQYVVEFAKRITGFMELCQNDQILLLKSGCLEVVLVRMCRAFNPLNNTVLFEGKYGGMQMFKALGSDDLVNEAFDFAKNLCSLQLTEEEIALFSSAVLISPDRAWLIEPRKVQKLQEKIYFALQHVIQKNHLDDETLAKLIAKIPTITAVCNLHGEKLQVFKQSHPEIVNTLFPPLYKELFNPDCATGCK
How it was run: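 Multiplexed transcription-factor reporter assay: HepG2 cells transiently carrying NR-Gal4/GAL4-UAS constructs, 24 h treatment, mRNA quantified by RT-PCR plus capillary electrophoresis fluorescence; activity scored as induction over DMSO.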

[7] = target: human RAR-related Orphan Receptor gamma (RORg), RORC (gene 6097) (UniProt P51449); test: ATG_RORg_TRANS: Attagene TRANS-FACTORIAL HepG2 Assay for human RAR-related Orphan Receptor gamma (RORg) (AID 2283011)
Chain of human RAR-related Orphan Receptor gamma (RORg), RORC (gene 6097) (P51449 whole entry, looked up, the tested form may be a part): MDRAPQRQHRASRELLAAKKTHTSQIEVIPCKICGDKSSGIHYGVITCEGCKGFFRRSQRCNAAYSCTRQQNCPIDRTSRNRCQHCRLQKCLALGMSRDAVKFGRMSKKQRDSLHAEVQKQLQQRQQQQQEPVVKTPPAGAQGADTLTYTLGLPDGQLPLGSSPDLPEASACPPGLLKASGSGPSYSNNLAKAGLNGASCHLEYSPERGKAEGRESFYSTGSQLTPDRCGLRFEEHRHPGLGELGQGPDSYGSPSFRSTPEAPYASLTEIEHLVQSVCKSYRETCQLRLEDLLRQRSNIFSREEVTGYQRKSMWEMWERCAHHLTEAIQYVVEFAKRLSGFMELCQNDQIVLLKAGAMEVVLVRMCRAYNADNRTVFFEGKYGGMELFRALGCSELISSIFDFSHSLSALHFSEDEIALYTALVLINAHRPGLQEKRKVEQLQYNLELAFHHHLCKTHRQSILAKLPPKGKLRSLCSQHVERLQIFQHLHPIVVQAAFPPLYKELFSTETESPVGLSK
How it was run: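 HepG2 cells transiently transfected with GAL4-UAS reporter units and chimeric RORg-Gal4 construct; after 24 h chemical exposure, reporter mRNA measured by RT-PCR with fluorescent capillary electrophoresis, gain of signal fitted against DMSO.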

[8] = target: human Thyroid Receptor alpha (THRa1), THRA (gene 7067) (UniProt P10827); test: ATG_THRa1_TRANS: Attagene TRANS-FACTORIAL HepG2 Assay for human Thyroid Receptor alpha (THRa1) (AID 2283014)
Chain of human Thyroid Receptor alpha (THRa1), THRA (gene 7067) (P10827 whole entry, looked up, the tested form may be a part): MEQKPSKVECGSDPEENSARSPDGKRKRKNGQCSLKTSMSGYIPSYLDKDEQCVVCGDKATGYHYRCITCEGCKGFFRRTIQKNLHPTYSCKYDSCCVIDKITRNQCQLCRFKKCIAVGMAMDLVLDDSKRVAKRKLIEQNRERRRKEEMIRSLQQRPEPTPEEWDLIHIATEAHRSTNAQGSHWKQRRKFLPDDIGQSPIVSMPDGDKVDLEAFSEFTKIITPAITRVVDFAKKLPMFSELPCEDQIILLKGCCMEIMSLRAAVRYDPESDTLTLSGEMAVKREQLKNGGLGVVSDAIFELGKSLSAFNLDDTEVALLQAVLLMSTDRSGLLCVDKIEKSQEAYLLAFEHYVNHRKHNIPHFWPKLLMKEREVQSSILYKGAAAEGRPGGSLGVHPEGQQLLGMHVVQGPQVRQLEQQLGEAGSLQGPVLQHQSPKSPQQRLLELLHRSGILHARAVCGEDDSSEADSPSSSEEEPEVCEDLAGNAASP
How it was run: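 HepG2 cells transiently transfected with chimeric NR-Gal4 and GAL4-UAS reporter units, dosed 24 h. Reporter mRNA quantified by RT-PCR, fluorescent labeling, HpaI digestion and capillary electrophoresis; gain-of-signal fit versus DMSO.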

[9] = TOX21_p53_BLA_p3_viability: Viability Assessment in the Tox21 HCT-116 p53 Agonism Beta-lactamase Assay, Phase 3 (AID 2283593);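 also: cells exposed to compound for 16 h before reading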
How it was run: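 HCT116 cells, 4000/well, dosed 5 h after plating by pin transfer (217-fold dilution from DMSO stock) and incubated 16 h at 37C, 5% CO2. Viability read as ATP luminescence with CellTiter-Glo after 30 min at room temperature.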

[10] = TOX21_p53_BLA_p4_viability: Viability Assessment in the Tox21 HCT-116 p53 Agonism Beta-lactamase Assay, Phase 4 (AID 2283597);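 also: hits lower the luminescence signal meaning cytotoxicity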
How it was run: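 4000 HCT116 cells per well; 5 h attachment; compounds from DMSO, 217-fold dilution; 16 h at 37C. Then CCF4-AM, 2 h RT, followed by CellTiter-Glo, 30 min RT, luminescence. Decrease = cytotoxicity.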

[11] = ACEA_ER_AUC_viability: ACEA Biosciences xCELLigence Real-Time Cell Analysis on Estrogen Receptor Agonism for Viability (AID 2283782);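 also: hit means loss of impedance signal meaning reduced cell growth or viability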
How it was run: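 Read-out: real-time electrical impedance (RT-CES) area under curve, loss of signal taken as reduced viability, normalized to DMSO baseline. T-47D cells, charcoal-stripped serum medium, compounds up to 100 uM final, continuous exposure, 80 h.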

[12] = CCTE_Harrill_HTTr_Viability_MCF7: CCTE's 6-hour Cell Viability Assessment for the High-Throughput Transcriptomics (HTTr) Platform, in MCF-7 cells cultured in DMEM + 10% fetal bovine serum, Harrill Lab (AID 2284010; active = hit-call score of the fitted dose curve at least 0.9, where 1 is the maximum; inactive = score below 0.9)
How it was run: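 Eight-point concentration series, six-hour exposure. Propidium iodide exclusion imaged to assess membrane integrity as a cytotoxicity readout; bidirectional fitting was done with DMSO as negative control and activity baseline.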

[13] = CCTE_Harrill_HTTr_Apoptosis_MCF7: CCTE's 6-hour Apoptosis Assessment for the High-Throughput Transcriptomics (HTTr) Platform, in MCF-7 cells cultured in DMEM + 10% fetal bovine serum, Harrill Lab (AID 2284011; active = hit-call score of the fitted dose curve at least 0.9, where 1 is the maximum; inactive = score below 0.9)
How it was run: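 MCF-7 cells in DMEM + 10% FBS exposed 6 h to chemicals over an eight-point dilution series. Caspase-3/7 activation imaged by high-content CellEvent Green staining; fitted bidirectionally versus DMSO.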

[14] = ATG_GAL4_TRANS: Attagene TRANS-FACTORIAL HepG2 Assay for GAL4 (Internal Marker) (AID 2282976); details: HepG2 Attagene TRANS GAL4 internal marker reporter
How it was run: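 Background-control readout: GAL4-UAS reporter transcript in transiently transfected HepG2 cells after 24 h compound exposure. Measured by RT-PCR, 6-FAM primer extension, HpaI digest and capillary electrophoresis; gain-of-signal fit versus DMSO.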

[15] = target: human Peroxisome Proliferator-activated Receptor delta (PPARd), PPARD (gene 5467) (UniProt Q03181); test: ATG_PPARd_TRANS: Attagene TRANS-FACTORIAL HepG2 Assay for human Peroxisome Proliferator-activated Receptor delta (PPARd) (AID 2283002)
Chain of human Peroxisome Proliferator-activated Receptor delta (PPARd), PPARD (gene 5467) (Q03181 whole entry, looked up, the tested form may be a part): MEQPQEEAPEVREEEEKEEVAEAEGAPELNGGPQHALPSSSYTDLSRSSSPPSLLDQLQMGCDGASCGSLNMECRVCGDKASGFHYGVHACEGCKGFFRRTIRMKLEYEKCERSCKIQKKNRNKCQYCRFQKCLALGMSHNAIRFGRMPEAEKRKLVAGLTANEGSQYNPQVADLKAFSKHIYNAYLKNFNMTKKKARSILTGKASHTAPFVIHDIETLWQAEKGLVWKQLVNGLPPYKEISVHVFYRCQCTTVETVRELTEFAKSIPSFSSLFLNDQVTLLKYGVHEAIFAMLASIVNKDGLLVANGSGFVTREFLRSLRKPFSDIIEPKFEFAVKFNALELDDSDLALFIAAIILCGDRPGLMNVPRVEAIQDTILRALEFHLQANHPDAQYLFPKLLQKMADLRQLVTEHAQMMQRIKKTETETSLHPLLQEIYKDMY
How it was run: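 Fluorescence from capillary electrophoresis of labelled RT-PCR reporter fragments gives the signal; DMSO sets baseline. Cells: HepG2 transiently carrying GAL4-UAS reporter units plus chimeric nuclear receptor-Gal4 proteins, exposed to chemicals for 24 h.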

[16] = target: Peroxisome proliferator-activated receptor gamma (Homo sapiens) (UniProt P37231); test: ATG_PPARg_TRANS: Attagene TRANS-FACTORIAL HepG2 Assay for human Peroxisome Proliferator-activated Receptor-gamma (PPARg) (AID 2283007)
Chain of Peroxisome proliferator-activated receptor gamma (Homo sapiens) (P37231 whole entry, looked up, the tested form may be a part): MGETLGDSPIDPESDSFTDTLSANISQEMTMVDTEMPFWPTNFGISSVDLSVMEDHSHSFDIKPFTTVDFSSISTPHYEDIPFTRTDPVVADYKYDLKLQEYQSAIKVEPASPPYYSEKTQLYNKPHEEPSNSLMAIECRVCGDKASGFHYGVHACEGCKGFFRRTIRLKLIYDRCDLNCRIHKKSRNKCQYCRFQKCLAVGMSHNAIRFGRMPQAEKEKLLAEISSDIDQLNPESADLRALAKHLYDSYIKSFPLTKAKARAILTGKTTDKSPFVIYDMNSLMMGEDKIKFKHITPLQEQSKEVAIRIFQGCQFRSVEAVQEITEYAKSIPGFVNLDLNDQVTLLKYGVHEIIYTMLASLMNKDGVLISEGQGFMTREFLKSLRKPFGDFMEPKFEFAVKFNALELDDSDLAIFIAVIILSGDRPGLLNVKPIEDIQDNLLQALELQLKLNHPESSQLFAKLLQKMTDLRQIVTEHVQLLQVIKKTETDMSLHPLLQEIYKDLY
How it was run: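 Transient transfection of HepG2 with GAL4-UAS-driven reporter units; chemical dosing 24 h; total RNA → oligo(dT) RT → PCR with reporter primers → 6-FAM primer extension → HpaI digest 2 h 37 C → capillary electrophoresis. Positive direction vs DMSO.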

[17] = target: human Vitamin D Receptor (VDR), VDR (gene 7421) (UniProt P11473); test: ATG_VDR_TRANS: Attagene TRANS-FACTORIAL HepG2 Assay for human Vitamin D Receptor (VDR) (AID 2283022)
Chain of human Vitamin D Receptor (VDR), VDR (gene 7421) (P11473 whole entry, looked up, the tested form may be a part): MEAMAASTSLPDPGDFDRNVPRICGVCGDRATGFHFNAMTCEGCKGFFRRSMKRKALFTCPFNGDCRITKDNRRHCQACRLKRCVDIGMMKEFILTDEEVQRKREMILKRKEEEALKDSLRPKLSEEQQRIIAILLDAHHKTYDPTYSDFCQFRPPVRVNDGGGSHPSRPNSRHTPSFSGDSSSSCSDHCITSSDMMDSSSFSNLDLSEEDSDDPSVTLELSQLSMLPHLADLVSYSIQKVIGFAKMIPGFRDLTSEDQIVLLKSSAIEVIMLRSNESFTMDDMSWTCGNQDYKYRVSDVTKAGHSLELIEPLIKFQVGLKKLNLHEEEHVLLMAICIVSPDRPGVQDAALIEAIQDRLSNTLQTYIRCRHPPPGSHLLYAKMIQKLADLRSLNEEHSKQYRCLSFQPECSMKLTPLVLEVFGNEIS
How it was run: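 HepG2 cells were transiently transfected with GAL4-UAS reporter units and a chimeric VDR-Gal4 construct, then dosed for 24 hours. Reporter mRNA was quantified by RT-PCR, fluorescent labeling, HpaI digestion and capillary electrophoresis; gain of signal analysed vs DMSO.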

[18] = ATG_XTT_Cytotoxicity: Cytotoxicity Assessment in the Attagene TRANS-FACTORIAL HepG2 Assay (AID 2283584)
How it was run: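 HepG2 cells transiently transfected with GAL4-UAS multiple reporter units, dosed 24 h; cytotoxicity read by XTT as loss of signal versus DMSO baseline.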

[19] = target: Glucocorticoid receptor (Homo sapiens) (UniProt P04150); test: ATG_GR_TRANS: Attagene TRANS-FACTORIAL HepG2 Assay for human Glucocorticoid Receptor (GR) (AID 2282978); details: HepG2 Attagene TRANS GR reporter, mRNA transcription;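 also: activators score as hits since higher reporter transcript over DMSO is fitted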
How it was run: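 Fluorescent capillary-electrophoresis quantitation of reporter mRNA is the readout, taken 24 h after dosing human HepG2 cells carrying transiently transfected GAL4-UAS reporter units activated by chimeric NR-GAL4 fusions; activity scored as induction over DMSO.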

[20] = target: Nuclear receptor subfamily 1 group I member 2 (Homo sapiens) (UniProt O75469); test: ATG_PXR_TRANS: Attagene TRANS-FACTORIAL HepG2 Assay for human Pregnane X Receptor (PXR) (AID 2283008)
Chain of Nuclear receptor subfamily 1 group I member 2 (Homo sapiens) (O75469 whole entry, looked up, the tested form may be a part): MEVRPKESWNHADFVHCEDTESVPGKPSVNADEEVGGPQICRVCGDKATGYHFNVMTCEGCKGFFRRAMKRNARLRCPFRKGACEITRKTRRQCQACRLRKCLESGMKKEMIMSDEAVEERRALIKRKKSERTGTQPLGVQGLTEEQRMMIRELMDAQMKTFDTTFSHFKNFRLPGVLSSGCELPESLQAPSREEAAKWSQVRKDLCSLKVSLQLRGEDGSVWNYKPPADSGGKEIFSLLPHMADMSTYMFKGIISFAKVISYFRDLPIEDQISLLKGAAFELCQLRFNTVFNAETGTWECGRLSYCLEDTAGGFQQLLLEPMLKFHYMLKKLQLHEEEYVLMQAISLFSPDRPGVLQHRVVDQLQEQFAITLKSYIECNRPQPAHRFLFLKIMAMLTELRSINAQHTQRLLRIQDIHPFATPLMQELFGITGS
How it was run: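 HepG2 transfected (FuGene 6) with GAL4-UAS reporter units + PXR-Gal4 chimera; dosed 24 h. Total RNA → oligo(dT) RT → PCR → 6-FAM primer extension → HpaI cut → CE. Gain-of-signal vs DMSO.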

Measured: AC50

Cc1cc2nc3c(=O)[nH]c(=O)nc-3n(C[C@H](O)[C@H](O)[C@H](O)CO)c2cc1C
active: [11] 47 µM
not listed: [14] | [15] | [16] | [17] | [18] | [19] | [20]
inactive: all other assays above

C=C1CC[C@H]2C[C@@H]1C2(C)C
inactive: [14] | [4] | [5] | [15] | [16] | [7] | [17] | [18] | [11]

CNC[C@H](O)[C@@H](O)[C@H](O)[C@H](O)CO
inactive: [1] | [3] | [6] | [17] | [9]

CCCCCCC(O)CCCCCCCCCCC(=O)OC (centres undefined)
active: [15] 22.8 µM
inactive: [19] | [4] | [20] | [8] | [17] | [18] | [9] | [10] | [11]

O=C1NC(=O)C2CC=CCC12 (centres undefined)
inactive: [1] | [5] | [15] | [20] | [17] | [18] | [9] | [10] | [11]

CC/C=C\CC1=C(C)CCC1=O
active: [16] 23.9 µM | [11] 92.5 µM
inactive: [2] | [4] | [5] | [17] | [18] | [9]
